Most compounds without a hit are left out; they make up all but 19% or so of the library.
HT1080NT lethal – qHTS for induction of synthetic lethality in tumor cells producing 2HG: qHTS for the HT-1080-NT fibrosarcoma cell line; HT-1080-NT fibrosarcoma viability, CellTiter-Glo ATP luminescence, 48 h; Potency, µM (highest dose often 46.1 µM), for inactives: at the top dose activity, negative = less viability, usual class: cytotoxic; AID 686970, 2013; 360,000 compounds, 1.6% hits;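 further: NT is the 2HG producing partner of a matched IDH1 knockdown line; potency means the concentration at half of the fitted maximal effect; 0% = DMSO-treated cells and -100% = media-only wells without cells; nearly all actives have a fitted effect of over 55% in size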
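Read-out is CellTiter-Glo luminescence after 10 minutes at room temperature, following 48 hours' compound treatment of HT-1080-NT cells (750 cells/well, RPMI, 5% FBS, 37 degrees C).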
DT40 TDP1 no CPT – qHTS for Inhibitors of human tyrosyl-DNA phosphodiesterase 1 (TDP1): qHTS in cells in absence of CPT; DT40 Tdp1-/- hTDP1 cells, no CPT, ATP luminescence, 48 h; Potency, µM (titrated, usually from 46.2 µM), inactives show top-dose activity change, negative = growth inhibition, actives largely listed as inhibitors; 420,000 compounds, 15% hits; further: potency means the concentration at half of the fitted maximal effect; nearly all actives have a fitted effect of over 55% in size
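Growth kinetics read by CellTiter-Glo luminescence after ≥48 hr at 37 °C. Cells: DT40 Tdp1-/- stably carrying human TDP1, 400 per well, compound exposure in the absence of CPT (DMSO vehicle).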
IL1B secr inh – qHTS for Inhibitors of Inflammasome Signaling: IL-1-beta AlphaLISA Primary Screen; THP-1 LPS/ATP IL-1B secretion, AlphaLISA, 16 h; active compounds read low; activity change, % at 57.5 µM; 360,000 compounds, 4.7% hits; AID 743279, 2014; in the data active means activity change below about -50%; inconclusive means mostly about -30% to -49%
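Secreted IL-1B measured by AlphaLISA bead assay after 16 h compound exposure of THP-1 cells; compounds (final up to 57.5 uM) added 1 h before LPS (250 ng/mL) and ATP (1.25 mM) stimulation; lower signal means less secretion.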
DT40 TDP1 CPT – qHTS for Inhibitors of human tyrosyl-DNA phosphodiesterase 1 (TDP1): qHTS in cells in presence of CPT; Potency, µM (highest dose often 46.2 µM), for inactives: at the highest dose activity change, negative = growth inhibition, actives largely listed as inhibitors; 420,000 compounds, 12% hits; chicken DT40 Tdp1-/-;hTDP1 cells + 20 nM CPT, ATP luminescence, 48 h; AID 686979, 2013; further: potency means the concentration at half of the fitted maximal effect; nearly all actives have a fitted effect of over 55% in size
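Chicken DT40 Tdp1-/- cells complemented with human TDP1, 400 cells/well, exposed to compounds plus 20 nM camptothecin for at least 48 h at 37 C; viability read as ATP content by CellTiter-Glo luminescence.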
HT1080 IDH1KD tx – qHTS for induction of synthetic lethality in tumor cells producing 2HG: qHTS for the HT-1080-IDH1KD cell line; 360,000 compounds, 2% hits; AID 686971, 2013; Potency, µM (titrated, usually from 46.1 µM), for the others: at the top dose activity, negative = toxicity, actives largely listed as cytotoxic; HT-1080 IDH1 knockdown viability, ATP luminescence, 48 h;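 further: potency means the concentration at half of the fitted maximal effect; 0% = DMSO wells and -100% = cell-free medium wells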
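Cytotoxicity counter-line: IDH1KD HT-1080, 48 h, CellTiter-Glo. Curves classed by r2, magnitude and activity.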
ELG1 DNA repair – qHTS screen for small molecules that inhibit ELG1-dependent DNA repair in human embryonic kidney (HEK293T) cells expressing luciferase-tagged ELG1. AID 504467, 2011. HEK293T ELG1-luciferase reporter, luminescence, 16 h; DNA damage induced by 5-fluorouridine. Potency, µM (highest dose often 46.1 µM), inactives show at the top dose activity change, negative = inhibition, actives largely listed as inhibitors. 330,000 compounds, 2.3% hits; further: potency means the concentration at half of the fitted maximal effect; nearly all actives have a fitted effect of over 55% in size
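DMSO vehicle served as the neutral condition. Each well held 2,000 cells given 5-fluorouridine plus compound; after 16 hr at 37 °C/5% CO2, ONE-Glo was added and luciferase measured 30 min later.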
* hit, by the source's call; ? = inconclusive; · = not tested or not shown; [ ] = remark or other dose. Unless noted, the call rests on the fitted dose curve; in most records, active means well fitted curve in the direction sought with a large enough effect; inconclusive means small, poorly fitted or top-dose-only effect, or another doubt; inactive means no such curve, though single readings can be large; an effect the other way counts as inactive or inconclusive. Unless noted, on the % scale 0 is the no-effect control and ±100 the full control effect.

SMILES	HT1080NT lethal	DT40 TDP1 no CPT	IL1B secr inh	DT40 TDP1 CPT	HT1080 IDH1KD tx	ELG1 DNA repair
CC1=C(C(=O)N2CCN(c3cccc(Cl)c3)CC2)C2(CCCCC2)OC1=O	·	20.6µM*	·	?	·	·
CCOCCCNC(=O)c1cc2c(=O)[nH]c3ccccc3c2n1C	·	-28.7%	·	-22.1%	·	·
O=C(CCCN1C(=O)/C(=C\c2cccc(Br)c2)SC1=S)Nc1cccnc1	16.4µM*	14.6µM*	-51.0*	?	13µM*	?
CCCCNC(=O)N1CCN(c2ccnc3cc(Cl)ccc23)CC1	-2.5%	13µM*	-22.3	20.6µM*	3.2%	20.6µM*
CCOC(=O)c1cn2nc(-c3ccc(OC)cc3)cc2nc1C1CCN(C(=O)OC(C)(C)C)CC1	9.1%	?	?	?	4.3%	-10.0%
COc1ccc(C(=O)CC(=O)C(=O)Nc2ccccc2C(F)(F)F)cc1	-18.1%	6.51µM*	19.4	10.3µM*	?	?
Cc1ccc(C)n1-c1nnc(N2CCC(C(=O)Nc3ccccc3Br)CC2)s1	·	16.4µM*	·	?	·	·
Cc1ccc(N(C)C(=O)CN2C(=O)CCc3cc(S(=O)(=O)N4CCOCC4)ccc32)cc1	·	-1.4%	·	-14.1%	·	·
Cc1ccc(C)c(Nc2nn3c(=O)c4ccc(C(=O)NCc5ccccc5)cc4nc3s2)c1	·	7.31µM*	·	5.17µM*	·	·
CCOC(=O)Cn1nc(C)cc1NC(=O)c1cc(OC)c(OC)c(OC)c1	-29.0%	?	-78.4*	?	-7.6%	?
CCc1ccc(NC(=O)c2cc3c(=O)n(Cc4cccs4)ccc3nc2C)cc1	·	18.4µM*	·	16.4µM*	·	·
C[C@]12C[C@H](O)CC(CO)(CO)C1[C@H](O)C[C@@]13CC4[C@@H](CC12)[C@@]4(C)C3 (stereo not given in full)	·	-9.4%[9.04 µM]	·	4.7%[9.04 µM]	·	·
O=C(NC(Cc1ccccc1)c1nc2ccccc2[nH]1)c1ccc(Cl)c([N+](=O)[O-])c1 (stereo not given)	20.6µM*	23.1µM*	-164.8*	10.3µM*	?	?
Cc1ccc(S(=O)(=O)/N=C2\C(=O)c3ccccc3C([O-])=C2n2cc[n+](CCC(C)C)c2)cc1	?	16.4µM*	44.4	16.4µM*	10µM*	-11.8%
CCOC(=O)N1CCN(Cc2nc3cc(NC(=O)CC(C)C)ccc3n2C(C)C)CC1	·	0.731µM*	·	0.82µM*	·	·
COc1cccc(CNc2nc3ccccc3n2C)c1O	-14.3%	?	?	-13.4%	-3.8%	?
CC(C)c1ccc(NC(=S)Nc2ccc3cn[nH]c3c2)cc1	-1.8%	-18.9%	-15.5	-7.1%	-0.3%	13.2%
COc1ccc(-c2oc3c(c2-c2cnc(OC)nc2)C(O)CC3)cc1 (stereo not given)	14.7%	?	-10.7	?	-1.5%	·
CC(=O)Nc1cccc(-c2ccnc3c2CC(C(=O)Nc2cccc(N(C)C)c2)O3)c1 (stereo not given)	?	10.3µM*	-0.3	13µM*	?	·
CC1CCN(S(=O)(=O)c2ccc3nc(NCc4ccccc4)ccc3c2)CC1	·	10.3µM*	·	10.3µM*	·	·
c1ccc(N2CCCCC2)c(Nc2nc3ccccc3n3cnnc23)c1	13.3%	20.6µM*	57.6	?	0.8%	?
CC(C)CCOc1ccc(C(=O)NNC(=O)CNC(=O)c2ccccc2F)cc1	0.0%	4.1%	-8.6	0.6%	-0.7%	7.5%
CCOC(=O)CSc1nc2ccccc2c(=O)n1CC1CCCC1	-2.5%	14.6µM*	-5.7	10.3µM*	-4.6%	-17.4%
CN1CCC/C1=C/C=C1\SC(=S)NC1=O	-2.8%	-3.0%	-20.0	-16.2%	13.2%	?
CCc1cccc2c(C(=O)C(NCCOC)c3ccccc3)c[nH]c12 (stereo not given)	?	11.6µM*	-22.6	?	-9.2%	8.4%
SMILES	HT1080NT lethal	DT40 TDP1 no CPT	IL1B secr inh	DT40 TDP1 CPT	HT1080 IDH1KD tx	ELG1 DNA repair
Cc1cc(NCC(c2ccccc2)c2ccccc2)n2ncnc2n1	6.7%	?	29.3	?	-6.3%	-2.9%
O=C1NC[C@H](Cc2ccccc2)N(CC2CCN(CCC34CC5CC(CC(C5)C3)C4)CC2)C1=O	-6.4%	?	-72.7*	20.6µM*	-5.1%	·
CCN1CCN(c2ncc3c(n2)CCN(Cc2cc(Br)cs2)C3)CC1	·	20.6µM*	·	18.4µM*	·	·
COc1ccc(-c2cnc3c(NC=O)cc(-c4ccc(C(=O)N5CCOCC5)cc4)cn23)cc1OC	?	3.26µM*	?	4.11µM*	20.6µM*	·
COc1ccc2c(c1)[C@H]1[C@H](CO2)[C@H](c2ccccc2)[C@]2(C)C(=O)Nc3ccc(Br)cc3C(=O)N12	-0.1%	?	?	16.4µM*	-10.3%	15.3%
O=[N+]([O-])c1ccccc1N/N=C/c1c[nH]c2ccccc12	?	?	-20.6	?	?	?
Cc1nc2ccc(NC(=O)c3ccc(S(=O)(=O)N4CCOCC4)cc3)cc2s1	-20.0%	-21.0%	-12.5	-3.2%	-24.4%	9.2µM*
N#Cc1c(-c2ccccc2)nc(-c2ccccc2)nc1N1CCOCC1	5.3%	?	?	-17.0%	12.6%	14.6µM*
O=c1[nH]c2cc3c(cc2cc1CN(Cc1nnnn1CC1CCCO1)C1CCCCC1)OCO3 (stereo not given)	2.9%	?	-3.8	?	-0.1%	?
CCCOc1ccccc1/C=C1\SC(N2CCCCC2)=NC1=O	?	5.8µM*	-60.8*	?	?	0.0%
CCc1ccc(NC(=O)c2sc3nc4n(c(=O)c3c2C)CCC4)cc1	-6.0%	-21.9%	-3.2	-22.2%	-3.0%	?
Clc1ccc(-c2noc(CSc3nnc(Cc4cccs4)n3-c3ccccc3)n2)cc1	-2.6%	?	0.0	?	-10.1%	-24.6%
O=C(Cc1ccc(Cl)cc1)NCC(=O)N1CCN(c2ccccc2)CC1	?	23.1µM*	-0.4	29.1µM*	?	-25.1%
COc1cccc2c(=O)c3ccoc3n(C)c12	-1.2%	-4.3%[9.04 µM]	-10.1	-2.2%[9.04 µM]	3.9%	-0.4%

Source: PubChem BioAssay (National Center for Advancing Translational Sciences (NCATS))
